The campaign covered roughly 290,000 compounds. About 370 (0.13%) were called active.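 Rule for the calls: active = spots per cell inhibited over 60%, with over 100 cells counted and total cytoplasm intensity under 500,000; inconclusive = wells with under 100 cells, flagged as likely toxic; inactive = the rest.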 This excerpt belongs to a sample that is enriched for actives. Potency and affinity values are given separately.
biological target: G-protein coupled receptor 55 (Homo sapiens) (UniProt Q9Y2T6); assay: inhibition of LPI-stimulated GPR55 beta-arrestin translocation – imaging, U2OS, beta-arrestin-GFP, LPI agonist, primary screen (AID 2013); settings: LPI antagonism, at 10 µM, active compounds read high;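 note: U2OS cells stably carrying GPR55 and arrestin-GFP stimulated by 5 µM LPI near EC80; imaged beta-arrestin-GFP aggregate spots per cell after agonist stimulation; plate controls were LPI-stimulated DMSO wells for no effect and DMSO wells without LPI for full effect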
Sequence (Q9Y2T6 whole entry, looked up): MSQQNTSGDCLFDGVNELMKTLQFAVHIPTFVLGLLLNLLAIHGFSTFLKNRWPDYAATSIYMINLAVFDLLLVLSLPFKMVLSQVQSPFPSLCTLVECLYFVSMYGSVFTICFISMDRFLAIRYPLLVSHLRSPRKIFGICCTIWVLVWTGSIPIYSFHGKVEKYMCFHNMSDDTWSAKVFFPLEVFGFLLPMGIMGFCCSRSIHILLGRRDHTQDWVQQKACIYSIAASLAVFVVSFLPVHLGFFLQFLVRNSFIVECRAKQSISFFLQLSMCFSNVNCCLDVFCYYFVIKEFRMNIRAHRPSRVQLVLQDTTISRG

Compound	inhibition
Cc1cc(CSc2ccccc2)ccc1NC(=O)COc1ccccc1C	5.6% (inactive)
O=S1(=O)CC=C(CSC(=S)NC2CCS(=O)(=O)C2)C1 (stereo not given)	71.8% (active)
Cc1ccc(C)c(NC(=O)c2ccccc2C(=O)c2ccccc2)c1	79.4% (active)
CS(=O)(=O)N(CC(O)CON=C1c2ccccc2-c2ccccc21)c1ccc(F)cc1 (stereo not given)	4.1% (inactive)
Clc1ccccc1C(c1ccccc1)(c1ccccc1)n1ccnc1	98.7% (active)
COc1ccc(-n2ncc(C(=O)NC3CC3)c2C2CCN(C(=O)OC(C)(C)C)CC2)cc1	12.4% (inactive)
CCOC(=O)c1[nH]c2ccc(Cl)cc2c1NC(=O)/C=C/c1ccc2c(c1)OCO2	-10.3% (inactive)
Cc1cc(C2(c3ccc(O)c(C)c3)C(=O)Nc3ccccc32)ccc1O	5% (inactive)
COc1ccc(/C(C)=N\Nc2nc(-c3ccccc3)cc(=O)[nH]2)cc1	12.1% (inactive)
COc1ccc(C(C(=O)NCCC(C)C)N(CCCO)C(=O)c2snc(C(N)=O)c2N)cc1OC (stereo not given)	5% (inactive)
Cc1nc(C(Cl)(Cl)Cl)nc2[nH]ccc(=O)c12	4.1% (inactive)
CCOc1ccc(NC(=O)c2c[nH]n3c(=O)cc(C4CCN(C(=O)OC(C)(C)C)CC4)nc23)cc1	16.4% (inactive)
CCOC(=O)C1=C(C)NC(=O)NC1c1ccc(Br)o1 (stereo not given)	-4% (inactive)
CC(/C=C/c1ccccc1)=N/NC(=O)C(O)c1ccccc1 (stereo not given)	0.5% (inactive)
CC(=O)C1=C(C)NC(SCC(=O)c2ccc(C)cc2)=C(C#N)C1c1ccco1 (stereo not given)	82.9% (active)
O=C(Oc1ccc(N2C(=O)C3C4CCC(C4)C3C2=O)cc1)c1ccco1 (stereo not given)	15.6% (inactive)
O=C(CN(c1ccc(Cl)cc1)S(=O)(=O)c1ccc(Cl)c([N+](=O)[O-])c1)NCCc1ccccc1	5.1% (inactive)
C=CCN1C=CC(=CC=C(C#N)C#N)C=C1	67.9% (active)
CC(C)(C)OC(=O)NCc1ccc(CNC(=O)c2[nH]cnc2C(=O)N[C@@H](Cc2ccccc2)C(=O)OCc2ccccc2)cc1	35.5% (inactive)
CCN=C1S/C(=C\c2cn(C(C)=O)nc2-c2ccccc2)C(=O)N1CC	-15.2% (inactive)
Cc1cc(C)nc(SC2CC(=O)N(c3ccc(Cl)cc3)C2=O)n1 (stereo not given)	20.8% (inactive)
CCc1ccc(C(=O)NC(=S)Nc2ccc(N3CCOCC3)cc2)cc1	4.3% (inactive)
Cc1cc(C)c(Nc2cc(S(=O)(=O)O)c(N)c3c2C(=O)c2ccccc2C3=O)c(C)c1	66.8% (active)

Compound	inhibition
Cc1c(CCOC(=O)c2ccccc2)sc[n+]1CC(=O)c1ccc(Br)cc1	-14% (inactive)
c1ccc(OCCOc2ccccc2-c2nnco2)cc1	-6.8% (inactive)
CCCn1c(SCc2nc3sc(C)c(C)c3c(=O)[nH]2)nc2ccccc2c1=O	8.6% (inactive)
CCOC(=O)c1cc(C#N)c(SC)nc1-c1ccccc1	18% (inactive)
c1ccc(-c2ccc(-c3nccc4ccccc34)[nH]2)cc1	36% (inactive)
Cc1ccccc1Nc1nc(NCc2ccco2)c2ccccc2n1	54.3% (inactive)
CC(C)c1nc(N2CCN(C(=O)c3ccco3)CC2)c2c3c(sc2n1)CCCC3	98.6% (inactive)
CCCNc1nc(=S)n(-c2ccccc2)c(C)c1C(C)=O	4.7% (inactive)
CC1CN(S(=O)(=O)c2ccccc2)CN1C(=O)N1CCOCC1 (stereo not given)	15.3% (inactive)
O=C(Cn1cnc2ccccc2c1=O)Nc1cccc(-c2nnc3n2CCCCC3)c1	-5.4% (inactive)
COc1ccc(-c2ccc(-c3nnc(Cc4ccc(OC)c(OC)c4)o3)cc2)cc1	-4.2% (inactive)
Cc1ccc(NC2=NCC(Cc3ccc(Br)cc3)S2)cc1 (stereo not given)	49% (inactive)
CCC(=O)N1CCc2cc(Br)cc(S(=O)(=O)NCCN3CCCCC3C)c21 (stereo not given)	77.2% (active)
CN1CCN(c2nc(C(N)=O)cc(-c3ccccc3)n2)CC1	-5.1% (inactive)
Cc1[nH]c(C)c(S(=O)(=O)N2CCCCC2)c1C(=O)N1CCCCC1	29.6% (inactive)
O=C(NCCCn1ccnc1)c1cc(C2CC2)on1	-6.4% (inactive)
Cc1cc(C)cc(-c2nnc(SCC(=O)c3ccc4c(c3)OCCO4)o2)c1	-7.3% (inactive)
CCOC(=O)c1nc(Nc2ccc(C)cc2)c2ccccc2n1	11.6% (inactive)
CSc1nc2ccc(S(=O)(=O)N3CCCCC3)cc2s1	10.7% (inactive)
Clc1ccccc1OCCn1ccnc1	1.9% (inactive)
CC(c1nnc(SCC(=O)N2CC(=O)Nc3ccccc32)n1Cc1ccccc1)N(C)C (stereo not given)	-4.8% (inactive)
CC(C)(C)C(=O)COC(=O)c1cc(-c2ccncc2)nc2ccccc12	2.9% (inactive)
COc1ccc(OC)c(-n2c(C)cc(/C=C3\C(=N)N4N=C(CC(=O)N5CCOCC5)SC4=NC3=O)c2C)c1	21.8% (inactive)

Compound	inhibition
O=C(c1cccc(S(=O)(=O)N2CCN(c3ccccc3)CC2)c1)N1CC=C(c2ccccc2)CC1	4.3% (inactive)
CCCNC(=O)c1nnsc1Sc1ccc(Cl)cc1	-10.7% (inactive)
O=C(CC12CC3CC(CC(C3)C1)C2)Nc1ccc(C(=O)O)cc1	-2.4% (inactive)
CCOC(=O)C1=C(C)NC(C)=C(C(=O)OC)C1c1cccc([N+](=O)[O-])c1 (stereo not given)	14.8% (inactive)
COc1ccc(C)cc1NS(=O)(=O)c1cn(C)nc1C	3.9% (inactive)
CCN(CC(O)CON=C1c2ccccc2-c2ccccc21)S(=O)(=O)c1ccc(Cl)cc1 (stereo not given)	80.9% (active)
O=C(NCCc1ccccc1)C1COc2ccccc2O1 (stereo not given)	5.5% (inactive)
Cc1cc(C(F)(F)F)n(-c2nc(C(=O)N/N=C/c3ccc(F)cc3)cs2)n1	-8.1% (inactive)
COCCNC(=O)C(OC(=O)CC1Sc2ccccc2NC1=O)c1ccncc1 (stereo not given)	1.2% (inactive)
CN(C)c1ccc(C(=O)OCC(=O)Nc2ccc(N3CCOCC3)cc2)cc1	0.2% (inactive)
CCCOC(=O)c1ccc(Oc2c(-c3ccc(O)cc3O)n[nH]c2C)cc1	36.9% (inactive)
O=c1[nH]c2ccccc2nc1-c1ccccc1	5.1% (inactive)
Cc1ccc(/C=C2\C(=O)NC(=O)N2C)o1	6.8% (inactive)
O=C(OCc1nnc(-c2ccccc2)o1)C12CC3CC(CC(Br)(C3)C1)C2	0.4% (inactive)
CN1CC2(C)CN(C(c3ccccc3)c3ccccc3)CC(C)(C1)C2O (stereo not given)	5.6% (inactive)
Cc1cc(C(=O)NN)c(C)o1	1% (inactive)
O=C(Nc1ccccc1N1CCOCC1)c1cccnc1Cl	3.4% (inactive)
O=C1NCC(c2ccccc2)C1C(=O)N/N=C/c1ccc(Cl)s1 (stereo not given)	5.1% (inactive)
CCN(CC)c1ccc(/C=N/n2c(C)nc3ccccc3c2=O)cc1	-7.1% (inactive)
COc1cc(C(=O)N2CCN(C(=O)c3cccc4ccccc34)CC2)cc(OC)c1OC	4.5% (inactive)
C#CCOCCOCCOCCNc1nc(N2CCN(C(=O)[C@H](Cc3cc4ccccc4[nH]3)n3cc([C@@H](N)C(C)CC)nn3)CC2)nc(N2CCN(C(=O)[C@H](CCCCN)n3cc([C@@H](N)CC(C)C)nn3)CC2)n1 (stereo not given in full)	22.1% (inactive)
CCc1ccccc1N(C)C(=O)CCc1nc(-c2ccc(C)cc2)no1	-8.4% (inactive)
Cc1ccc(-c2cc(C(=O)Nc3ccc(S(=O)(=O)Nc4onc(C)c4C)cc3)c3ccccc3n2)cc1	-14.3% (inactive)

Compound	inhibition
CN(C1CCCCC1)S(=O)(=O)c1ccc(NC(=O)C2CCCCC2)cc1	0.9% (inactive)
CC(=NCCc1ccccc1)C1=C(O)COC1=O	13.7% (inactive)
CCOc1ccccc1NC(=O)NC1(C(=O)NCc2cccnc2)CCCCC1	3.3% (inactive)
CN(c1ccccc1)S(=O)(=O)c1ccc(NC(=O)C2CCCCC2C(=O)O)cc1 (stereo not given)	45.5% (inactive)
CCN(c1ccccc1)S(=O)(=O)c1ccc(Cl)nc1	-13.7% (inactive)
CN(C)c1nccc(N(Cc2ccccc2)Cc2ccccc2)c1C#N	49.1% (inactive)
O=C(CNC(=S)N(Cc1ccc(F)cc1)C1CCCCC1)NCCN1CCOCC1	12.3% (inactive)
CN(CC(=O)Nc1ccccc1Oc1ccccc1)Cc1ccccc1F	80.5% (active)
Cc1ccc(S(=O)(=O)N2CC=C(C(=O)NC3CC3)CC2)cc1	17.2% (inactive)
CC1CC(Nc2ccccc2)c2ccccc2N1C(=O)c1ccco1 (stereo not given)	6.5% (inactive)
Cc1ccc(-n2ncc3c2CC(C)(C)CC3NC(=O)C2CCOCC2)cc1 (stereo not given)	9.6% (inactive)
CCNC(=S)N(Cc1c(C)noc1C)c1ccccc1	-9.5% (inactive)
N#CC1=C2N=C(N)c3ccccc3N2C2=C(C(=O)CCC2)C1c1ccc(Cl)cc1 (stereo not given)	86.9% (inactive)
COc1ccccc1OCC(=O)N1CCN(C(=O)COc2ccccc2OC)CC1	2.2% (inactive)
O=c1c2ccccc2nc(-c2ccccc2)n1CCCN1CCOCC1	-6.4% (inactive)
O=C(COc1ccc(Cl)cc1Cl)Nc1ccc(S(=O)(=O)NC2=NCCCCC2)cc1	3.6% (inactive)
O=C(Nc1ccnc(=O)[nH]1)c1sc2ccccc2c1Cl	5.4% (inactive)
CCOCc1nnc(NC(=O)c2cc(OC)c(OC)cc2[N+](=O)[O-])s1	1.7% (inactive)
COc1ccccc1NC(=O)CCN1CC(C)OC(C)C1 (stereo not given)	3.2% (inactive)
Cc1ccc(-c2n[nH]c(=S)c3ccccc23)cc1	10.4% (inactive)
O=c1[nH]ncn1-c1ccccc1	0.1% (inactive)

Source: PubChem BioAssay AID2013 (Sanford-Burnham Center for Chemical Genomics, 2009)
